Holding throughout (experiment): Euclidean distance of Cell Painting phenotypic profile (signed KS, 77 features) to DMSO centroid (dimensionless distance); 5 or 10 uM (library dependent); higher = stronger phenotypic change vs DMSO (phenoactivity)
Settings in all cases: 48 h

One experiment deals with 786-O. The gist of the method: (§1)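 At 10 or 5 uM, as set by the library, and 0.1% DMSO final, compounds were applied for 48 h to five cancer lines and one healthy fibroblast line. Stained cells were imaged confocally at 20X in 9 fields per well, and Harmony extracted 77 features scored as signed Kolmogorov-Smirnov statistics against vehicle wells on the same plate. Profiles underwent plate-position correction, correlation weighting and replicate averaging at the top dose. Phenoactivity is the Euclidean distance from each such profile to the median vehicle profile.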

A further experiment has as its system A549. The gist of the method: as §1
Another experiment deals with DU145. In outline:
as §1

A further experiment has as its system FB. In outline: as §1
The subject of a further experiment is HEPG2. The gist of the method: as §1
A further experiment deals with OVCAR4. The gist of the method:
as §1

The record followed here is the supplement of paper PMC10127200.

On to `C=CC(=O)Nc1cc(Nc2nccc(-c3cn(C)c4ccccc34)n2)c(OC)cc1N(C)CCN(C)C` [Osimertinib (AZD9291)], for which the Euclidean distance in the experiment with 786-O worked out at 4.93; in the experiment on A549, 4.24; in the experiment on DU145, 4.29; with FB, 5.35; in the experiment on HEPG2 it was 5.16; in the experiment with OVCAR4, 4.21.

`Cc1nc(N)sc1-c1ccnc(Nc2ccc(N3CCOCC3)cc2)n1`: the Euclidean distance with 786-O amounted to 2.86; in the experiment on A549, 3.52; in the experiment on DU145, 1.18; in the experiment with FB, 1.92; with HEPG2, 2.08; in the experiment on OVCAR4, 2.59.

On to `Nc1cc(C(F)(F)F)c(-c2cc(N3CCOCC3)nc(N3CCOCC3)n2)cn1` [Buparlisib (BKM120. NVP-BKM120)], for which the Euclidean distance came out at 2.55 in the experiment with 786-O; 3.38 in the experiment with A549; 2.88 with DU145; 2.98 in the experiment with FB; 2.83 in the experiment on HEPG2; 3.29 in the experiment with OVCAR4.

For the compound `N[C@@H]1CONC1=O` [D-Cycloserine], the Euclidean distance worked out at 1.67 in the experiment with 786-O; 1.18 in the experiment on A549; 1.43 in the experiment with DU145; 0.939 with FB; 0.865 in the experiment with HEPG2; 0.96 in the experiment on OVCAR4.

Take `CN(Cc1cnc2nc(N)nc(N)c2n1)c1ccc(C(=O)N[C@@H](CCC(=O)O)C(=O)O)cc1` [Methotrexate disodium]: the Euclidean distance with 786-O was determined as 2.05; with A549, 3.23; with DU145 it was 0.912; with FB, 0.603; in the experiment on HEPG2, 1.47; with OVCAR4, 2.39.

In the case of `COc1ccc(C[C@@H]2c3cc(OC)c(OC)cc3CC[N@+]2(C)CCC(=O)OCCCCCOC(=O)CC[N@@+]2(C)CCc3cc(OC)c(OC)cc3[C@H]2Cc2ccc(OC)c(OC)c2)cc1OC` [Cisatracurium Besylate], the Euclidean distance in the experiment with 786-O came to 1.42; in the experiment with A549, 0.822; in the experiment with DU145 it was 0.815; in the experiment with FB, 1.11; with HEPG2, 1.11; in the experiment on OVCAR4, 1.35.

As for `Nc1ccn([C@H]2CC[C@@H](CO)O2)c(=O)n1` [Zalcitabine], the Euclidean distance was 1.06 in the experiment with 786-O; 0.768 in the experiment with A549; 1.6 in the experiment with DU145; 0.942 in the experiment on FB; 2.07 in the experiment on HEPG2; 1.13 with OVCAR4.

Regarding `CC(C)c1ccc(NC(=O)Cn2cnc3c2c(=O)n(C)c(=O)n3C)cc1`, the Euclidean distance with 786-O came out at 1.03; with A549, 1.06; in the experiment with DU145, 1.22; with FB, 0.919; in the experiment with HEPG2 it was 0.953; in the experiment on OVCAR4 it was 1.16.

For the compound `CC(=O)c1ccc(S(=O)(=O)NC(=O)NC2CCCCC2)cc1` [Acetohexamide], the Euclidean distance is 0.925 in the experiment on 786-O; 0.868 with A549; 0.836 in the experiment with DU145; 1.19 in the experiment with FB; 0.469 with HEPG2; 0.995 in the experiment with OVCAR4.

With `COc1cnc(NS(=O)(=O)c2ccc(N)cc2)nc1` [Sulfameter], the Euclidean distance amounted to 1.33 in the experiment on 786-O; 1.11 with A549; 0.768 with DU145; 1.28 with FB; 1.49 in the experiment with HEPG2; 1.5 in the experiment on OVCAR4.

On to `CO[C@H]1C[C@@H]2CC[C@@H](C)[C@@](O)(O2)C(=O)C(=O)N2CCCC[C@H]2C(=O)O[C@H]([C@H](C)C[C@@H]2CC[C@@H](OCCO)[C@H](OC)C2)CC(=O)[C@H](C)/C=C(\C)[C@@H](O)[C@@H](OC)C(=O)[C@H](C)C[C@H](C)/C=C/C=C/C=C/1C` [Everolimus (RAD001)], for which the Euclidean distance in the experiment on 786-O worked out at 2.45; in the experiment with A549, 1.83; with DU145 it was 2.74; in the experiment with FB it was 3.19; in the experiment on HEPG2, 1.73; in the experiment with OVCAR4 it was 1.9.

Regarding `CC1=C(C(=O)O)N2C(=O)[C@@H](NC(=O)[C@H](N)C3=CCC=CC3)[C@H]2SC1` [Cefradine], the Euclidean distance in the experiment on 786-O turned out to be 0.837; with A549, 0.567; in the experiment on DU145, 0.805; with FB, 1.14; in the experiment on HEPG2, 0.578; with OVCAR4 it was 0.907.

`C/C=C(/C(=C/C)c1ccc(O)cc1)c1ccc(O)cc1` [Dienestrol]: the Euclidean distance with 786-O stood at 0.782; in the experiment on A549, 0.603; with DU145, 0.8; in the experiment on FB, 0.859; in the experiment on HEPG2, 0.715; in the experiment on OVCAR4, 0.784.

In the case of `CCC1(C)CC(=O)NC1=O` (centres undefined) [Ethosuximide], the Euclidean distance in the experiment with 786-O was determined as 0.782; with A549, 1.2; in the experiment with DU145, 1.11; in the experiment on FB, 0.965; in the experiment on HEPG2, 0.843; in the experiment with OVCAR4, 1.04.
